Consider one substance from PMC5227109.

The target of the experiment is Sister chromatid cohesion protein 2 (UniProt Q04002). As to the kind of experiment: cross-link between two proteins; cross-linking mass spectrometry.
UniProt Q04002, sequence (Q04002 whole entry): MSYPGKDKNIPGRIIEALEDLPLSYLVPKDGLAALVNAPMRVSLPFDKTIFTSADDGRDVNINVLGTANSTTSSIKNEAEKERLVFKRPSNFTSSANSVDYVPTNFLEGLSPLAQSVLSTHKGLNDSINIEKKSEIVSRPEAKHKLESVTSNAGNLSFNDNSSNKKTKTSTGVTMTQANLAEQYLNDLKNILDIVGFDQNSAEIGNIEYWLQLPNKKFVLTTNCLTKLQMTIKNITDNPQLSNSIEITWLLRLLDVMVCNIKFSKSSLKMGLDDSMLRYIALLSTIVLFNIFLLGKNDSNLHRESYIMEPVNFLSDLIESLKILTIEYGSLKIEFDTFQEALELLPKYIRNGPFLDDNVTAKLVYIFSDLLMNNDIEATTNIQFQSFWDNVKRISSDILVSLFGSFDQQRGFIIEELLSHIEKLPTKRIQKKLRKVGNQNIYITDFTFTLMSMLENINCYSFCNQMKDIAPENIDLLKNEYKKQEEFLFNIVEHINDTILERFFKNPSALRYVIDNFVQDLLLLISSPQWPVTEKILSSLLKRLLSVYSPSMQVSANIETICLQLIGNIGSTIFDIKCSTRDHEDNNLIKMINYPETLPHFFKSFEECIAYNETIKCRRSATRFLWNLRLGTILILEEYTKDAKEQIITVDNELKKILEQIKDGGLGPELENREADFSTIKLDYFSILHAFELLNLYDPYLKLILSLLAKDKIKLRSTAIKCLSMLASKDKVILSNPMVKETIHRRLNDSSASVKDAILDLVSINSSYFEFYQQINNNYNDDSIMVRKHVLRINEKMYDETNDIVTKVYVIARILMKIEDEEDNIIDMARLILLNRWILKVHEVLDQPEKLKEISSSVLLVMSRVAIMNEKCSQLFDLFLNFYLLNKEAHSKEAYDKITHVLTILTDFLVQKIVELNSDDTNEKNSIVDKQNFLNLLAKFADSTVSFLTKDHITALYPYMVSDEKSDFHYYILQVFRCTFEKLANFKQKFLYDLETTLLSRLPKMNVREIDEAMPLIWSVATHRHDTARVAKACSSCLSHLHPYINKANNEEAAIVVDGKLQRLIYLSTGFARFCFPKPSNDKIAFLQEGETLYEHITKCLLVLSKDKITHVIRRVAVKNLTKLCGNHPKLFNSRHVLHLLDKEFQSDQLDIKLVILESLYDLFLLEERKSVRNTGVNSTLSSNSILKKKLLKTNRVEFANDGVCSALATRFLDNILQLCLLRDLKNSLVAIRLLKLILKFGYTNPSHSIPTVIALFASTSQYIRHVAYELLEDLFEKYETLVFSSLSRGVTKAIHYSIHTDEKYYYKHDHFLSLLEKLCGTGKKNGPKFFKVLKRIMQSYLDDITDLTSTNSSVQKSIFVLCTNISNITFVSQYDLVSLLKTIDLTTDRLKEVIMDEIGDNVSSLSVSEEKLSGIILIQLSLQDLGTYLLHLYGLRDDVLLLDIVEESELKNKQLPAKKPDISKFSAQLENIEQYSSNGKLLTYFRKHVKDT

Consider “MAU2 chromatid cohesion factor homolog, P40090”, for which the “listed as a hit” value is on record as “yes”.
